Source: PubChem BioAssay AID1159580 (chemical genetic matrix, 2015)
Out of some 5,500 compounds screened, about 2,000 (36%) were called active. Inconclusive results (about 18%) are left out. Cut-off read from the data, not from the text of the source: active = normalized growth mostly below about 0.91 (no sharp cut-off); inconclusive = no clear call, values can overlap the other calls; inactive = mostly above about 0.92. The list shows a part of the results.

Test: chemical genetic growth profiling, strain panel (AID 1159580);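 note: tested at 20 µM; growth read once vehicle control cultures reached saturation at 30 °C; 1 = growth at the plate median or of vehicle wells; lower values mean less growth of the strain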
Conditions: growth OD

Measured: normalized growth

C/C=C1\[C@H]2C=C(C)C[C@]1(N)c1ccc(=O)[nH]c1C2
inactive: S. cerevisiae deletion strains, locus YJR075W, strain HOC1, stronger effect = lower value 0.997 | S. cerevisiae deletion strains, locus YKL009W, strain mrt4, stronger effect = lower value 1.01 | S. cerevisiae deletion strains, locus YKL068W, stronger effect = lower value 1.01 | S. cerevisiae deletion strains, locus YKL085W, strain MDH1 (second series), stronger effect = lower value 1 | S. cerevisiae deletion strains, locus YKL085W, strain MDH1, stronger effect = lower value 1 | S. cerevisiae deletion strains, locus YKL160W, strain elf1, stronger effect = lower value 0.989 | S. cerevisiae deletion strains, locus YKL190W, strain CNB1, stronger effect = lower value 1.01 | S. cerevisiae deletion strains, locus YKR001C, strain vps1, stronger effect = lower value 1.03 | S. cerevisiae deletion strains, locus YKR026C, strain gcn3, stronger effect = lower value 1.02 | S. cerevisiae deletion strains, locus YKR091W, strain srl3, stronger effect = lower value 1.02 | S. cerevisiae deletion strains, locus YLL001W, strain dnm1, stronger effect = lower value 1.02 | S. cerevisiae deletion strains, locus YLL026W, stronger effect = lower value 1.01 | S. cerevisiae deletion strains, locus YLL041C, strain sdh2, stronger effect = lower value 1.02 | S. cerevisiae deletion strains, locus YLR027C, strain aat2, stronger effect = lower value 1.02 | S. cerevisiae deletion strains, locus YLR039C, strain RIC1, stronger effect = lower value 1.05 | S. cerevisiae deletion strains, locus YLR058C, strain SHM2, stronger effect = lower value 1.01 | S. cerevisiae deletion strains, locus YLR102C, strain apc9, stronger effect = lower value 1.02 | S. cerevisiae deletion strains, locus YLR113W, strain HOG1, stronger effect = lower value 1.01 | S. cerevisiae deletion strains, locus YLR221C, strain rsa3, stronger effect = lower value 1.01 | S. cerevisiae deletion strains, locus YLR258W, strain gsy2, stronger effect = lower value 1.03 | S. cerevisiae deletion strains, locus YLR262C, strain YPT6 (second series), stronger effect = lower value 1.01 | S. cerevisiae deletion strains, locus YLR262C, strain YPT6, stronger effect = lower value 1.05 | S. cerevisiae deletion strains, locus YLR268W, strain sec22, stronger effect = lower value 0.992 | S. cerevisiae deletion strains, locus YLR320W, strain mms22, stronger effect = lower value 1.04 | S. cerevisiae deletion strains, locus YLR330W, strain CHS5, stronger effect = lower value 1.01 | S. cerevisiae deletion strains, locus YLR342W, strain FKS1 (second series), stronger effect = lower value 1.04 | S. cerevisiae deletion strains, locus YLR342W, strain FKS1, stronger effect = lower value 1.02 | S. cerevisiae deletion strains, locus YLR357W, strain rsc2, stronger effect = lower value 1.06 | S. cerevisiae deletion strains, locus YLR370C, strain arc18, stronger effect = lower value 1.02 | S. cerevisiae deletion strains, locus YLR371W, strain rom2, stronger effect = lower value 1.01 | S. cerevisiae deletion strains, locus YLR384C, strain iki3, stronger effect = lower value 1.02 | S. cerevisiae deletion strains, locus YLR418C, strain cdc73, stronger effect = lower value 1.02 | S. cerevisiae deletion strains, locus YML016C, strain PPZ1, stronger effect = lower value 1 | S. cerevisiae deletion strains, locus YML032C, strain rad52, stronger effect = lower value 1.01 | S. cerevisiae deletion strains, locus YML120C, strain ndi1, stronger effect = lower value 1.02 | S. cerevisiae deletion strains, locus YML124C, strain tub3, stronger effect = lower value 1.01 | S. cerevisiae deletion strains, locus YMR058W, strain fet3, stronger effect = lower value 1.02 | S. cerevisiae deletion strains, locus YMR078C, strain ctf18, stronger effect = lower value 1.02 | S. cerevisiae deletion strains, locus YMR125W, strain sto1, stronger effect = lower value 1.03 | S. cerevisiae deletion strains, locus YMR129W, stronger effect = lower value 1.03 | S. cerevisiae deletion strains, locus YMR205C, strain PFK2, stronger effect = lower value 1.07 | S. cerevisiae deletion strains, locus YMR223W, strain ubp8, stronger effect = lower value 1.03 | S. cerevisiae deletion strains, locus YMR231W, strain pep5, stronger effect = lower value 1.02 | S. cerevisiae deletion strains, locus YMR263W, strain SAP30, stronger effect = lower value 1 | S. cerevisiae deletion strains, locus YMR307W, strain GAS1, stronger effect = lower value 1.02 | S. cerevisiae deletion strains, locus YNL067W, strain RPL9B, stronger effect = lower value 1 | S. cerevisiae deletion strains, locus YNL071W, strain lat1, stronger effect = lower value 1.02 | S. cerevisiae deletion strains, locus YNL128W, strain TEP1, stronger effect = lower value 1.02 | S. cerevisiae deletion strains, locus YNL153C, strain GIM3, stronger effect = lower value 1 | S. cerevisiae deletion strains, locus YNL183C, strain NPR1, stronger effect = lower value 0.956 | S. cerevisiae deletion strains, locus YNL209W, strain ssb2, stronger effect = lower value 1.02 | S. cerevisiae deletion strains, locus YNL233W, strain BNI4, stronger effect = lower value 0.983 | S. cerevisiae deletion strains, locus YNL248C, strain rpa49, stronger effect = lower value 1.01 | S. cerevisiae deletion strains, locus YNL250W, strain rad50, stronger effect = lower value 1.01 | S. cerevisiae deletion strains, locus YNL271C, strain bni1, stronger effect = lower value 1.02 | S. cerevisiae deletion strains, locus YNL298W, strain CLA4, stronger effect = lower value 1.02 | S. cerevisiae deletion strains, locus YNL307C, strain MCK1, stronger effect = lower value 1.02 | S. cerevisiae deletion strains, locus YNL322C, strain KRE1 (second series), stronger effect = lower value 1.01 | S. cerevisiae deletion strains, locus YNL322C, strain KRE1, stronger effect = lower value 1.01 | S. cerevisiae deletion strains, locus YNR049C, strain mso1, stronger effect = lower value 1.03 | S. cerevisiae deletion strains, locus YNR052C, strain pop2, stronger effect = lower value 1.02 | S. cerevisiae deletion strains, locus YOL006C, strain TOP1, stronger effect = lower value 1.05 | S. cerevisiae deletion strains, locus YOL012C, strain htz1 0.803 | S. cerevisiae deletion strains, locus YOL147C, strain pex11, stronger effect = lower value 1.01 | S. cerevisiae deletion strains, locus YOR001W, strain rrp6, stronger effect = lower value 1 | S. cerevisiae deletion strains, locus YOR061W, strain CKA2, stronger effect = lower value 1.02 | S. cerevisiae deletion strains, locus YOR069W, strain VPS5, stronger effect = lower value 1.01 | S. cerevisiae deletion strains, locus YOR070C, strain gyp1, stronger effect = lower value 1.02 | S. cerevisiae deletion strains, locus YOR080W, strain dia2, stronger effect = lower value 1.02 | S. cerevisiae deletion strains, locus YOR083W, strain WHI5, stronger effect = lower value 0.992 | S. cerevisiae deletion strains, locus YOR106W, strain vam3, stronger effect = lower value 1.01 | S. cerevisiae deletion strains, locus YOR136W, strain idh2, stronger effect = lower value 1.02 | S. cerevisiae deletion strains, locus YOR144C, strain elg1, stronger effect = lower value 1.01 | S. cerevisiae deletion strains, locus YOR184W, strain ser1, stronger effect = lower value 1.04 | S. cerevisiae deletion strains, locus YOR231W, strain MKK1, stronger effect = lower value 1.01 | S. cerevisiae deletion strains, locus YOR265W, strain rbl2, stronger effect = lower value 1.02 | S. cerevisiae deletion strains, locus YOR270C, strain vph1, stronger effect = lower value 1.02 | S. cerevisiae deletion strains, locus YOR290C, strain snf2, stronger effect = lower value 1.01 | S. cerevisiae deletion strains, locus YOR316C, strain cot1, stronger effect = lower value 1.01 | S. cerevisiae deletion strains, locus YPL051W, strain arl3, stronger effect = lower value 0.996 | S. cerevisiae deletion strains, locus YPL055C, strain LGE1, stronger effect = lower value 1.02 | S. cerevisiae deletion strains, locus YPL078C, strain atp4, stronger effect = lower value 0.991 | S. cerevisiae deletion strains, locus YPL106C, strain sse1, stronger effect = lower value 1.06 | S. cerevisiae deletion strains, locus YPL240C, strain hsp82, stronger effect = lower value 1.03 | S. cerevisiae deletion strains, locus YPL241C, strain CIN2, stronger effect = lower value 1.01 | S. cerevisiae deletion strains, locus YPL256C, strain CLN2, stronger effect = lower value 0.99 | S. cerevisiae deletion strains, locus YPR119W, strain clb2, stronger effect = lower value 1.01 | S. cerevisiae deletion strains, locus YPR141C, strain kar3, stronger effect = lower value 1.01 | S. cerevisiae deletion strains, locus YPR163C, strain tif3, stronger effect = lower value 1.02 | S. cerevisiae deletion strains, locus YPR167C, strain met16, stronger effect = lower value 1.01 | S. cerevisiae deletion strains, strain wtn01, stronger effect = lower value 1.01 | S. cerevisiae strains, strain wild type, stronger effect = lower value 1.02
